Laboratory results from ChEMBL document CHEMBL3988442, “University of Dundee, Small-Polar-MMV Screening Library” (2021).
“And” between values parts separate entries of the source, which are not always exact repeats. Identical values can stand only once. Among all 67,000 compounds or so, about 40 (0.06%) showed an effect of 50% or more. The full list was thinned out, with strong results kept by preference.

Each molecule was assayed against T1, Coenzyme A biosynthesis bifunctional protein CoaBC (Mycobacterium tuberculosis (strain ATCC 25618 / H37Rv)) (UniProt P9WNZ1) (assay: Biomol Green assay for MtCoaBC inhibitor, OD650 read). Settings: 30 µM.
T1 sequence (whole entry): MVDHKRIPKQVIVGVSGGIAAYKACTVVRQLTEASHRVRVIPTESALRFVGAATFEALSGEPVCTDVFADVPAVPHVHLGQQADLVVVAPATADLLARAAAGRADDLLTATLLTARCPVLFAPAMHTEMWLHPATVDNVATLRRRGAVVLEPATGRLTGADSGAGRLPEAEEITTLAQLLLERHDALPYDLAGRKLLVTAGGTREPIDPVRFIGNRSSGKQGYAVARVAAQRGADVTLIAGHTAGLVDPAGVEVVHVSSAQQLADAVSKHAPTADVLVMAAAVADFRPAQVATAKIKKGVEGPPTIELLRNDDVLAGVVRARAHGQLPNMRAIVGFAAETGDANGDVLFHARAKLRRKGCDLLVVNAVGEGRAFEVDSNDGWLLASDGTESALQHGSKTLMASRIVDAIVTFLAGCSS
Assay type: functional
Set-up: scale not given: in the data most compounds retested in dose-response had high values

SMILES | Percent Effect
Cc1nnc(N2C[C@H](Oc3ccccn3)[C@H]3OCCC[C@H]32)s1 | 4.91%
O=C(C1CCOCC1)N1CCN2C(=O)N(Cc3ccc(F)cc3)C[C@H]2C1 | 12%
Cn1cc(N2C[C@@H]3CN(Cc4ccoc4)C[C@@H]3C2=O)cn1 | -6.36%
Cn1cc(CN2CC[C@H]3O[C@H](C(=O)NC4CC4)CC[C@H]32)c2ccccc21 | -3.06%
Cc1cc(C(=O)NC2CCN(c3ncccc3C#N)CC2)no1 | -0.609%
COc1ccc(CN2CCCC2)cc1Oc1ccc2c(c1)CC(CN)O2 (stereo unspecified) | 4.1%
c1cnc(N2CCO[C@H]3[C@H](OCC4CCOCC4)CC[C@@H]32)nc1 | 1.73%
O=C1CC(c2ccccc2)c2sc(C(=O)O)c(-c3ccccc3)c2N1 (stereo unspecified) | -0.766%
O=C(c1cnccn1)N1C[C@@H]2C[C@@H](c3nc(C4CC4)cs3)O[C@@H]2C1 | 2.75%
O=C(CC1CC1)N1CC[C@H]2[C@@H]1CCC(=O)N2c1cccnc1 | 5.4%
O=C(O)COc1ccc(CN2CCCC(CCc3ccccc3)C2)cc1 (stereo unspecified) | 94.3% and 88.4%
CN1[C@H](Cn2cccn2)C[C@@H]2CN(Cc3cccs3)CC[C@@H]21 | 5.67%
COCc1cccc(C(=O)N2C[C@H]3CC[C@@H]2CN(Cc2cscn2)C3)n1 | 1.53%
Cc1cccc(CN2CC[C@@H]3[C@@H]2CCN3C(=O)c2cnoc2C)n1 | 8.49%
CN(C)c1ncc(C(=O)N2C[C@H]3C[C@H](Oc4ccccc4)C[C@H]3C2)cn1 | 12.4%
CNC(=O)N1CC[C@@H]2CN(Cc3cccc(Cl)c3)S(=O)(=O)[C@@H]2CC1 | 6.19%
O=C(NC1CCC1)[C@@H]1C[C@@H]2CCN(Cc3ccncc3)C[C@H]2O1 | 4.7%
O=C(COC[C@@H]1CC[C@H]2[C@H](CCN2Cc2ccco2)O1)N1CCCC1 | 9.53%
CCc1cnc(N2C[C@H]3CN(Cc4ccc(OC)cc4)C(=O)[C@H]3C2)nc1 | -3.75%
O=C(O)c1cc(-n2cc3c(n2)CCC3)cc(S(=O)(=O)NC2CCCC2)c1 | -0.121%
O=C([C@@H]1C[C@@H]2CCN(c3cccc(F)c3)C[C@H]2O1)N1CCCC1 | -8.02%
COc1ccc(-n2cc(CNC(=O)c3ccccn3)nn2)cc1 | 6.21%

SMILES | Percent Effect
CCOCC1CCN(C(=O)C(c2c(F)cccc2F)N(C)C)CC1 (stereo unspecified) | -0.163%
O=S(=O)(CCCn1cncn1)Cc1cccc(F)c1 | 3.23%
CCc1ncncc1C(=O)NCCNS(=O)(=O)c1ccc(C)cc1 | 3.17% and 20.9%
c1cnn([C@@H]2CN(Cc3nccs3)[C@@H]3CCCO[C@@H]32)c1 | 2.08%
CN(Cc1cccnc1)C1COC2(CCN(Cc3nccs3)CC2)C1 (stereo unspecified) | 1.85%
Cc1cc(NC(=O)C2CCN(c3nnc(C)c(C)c3C#N)CC2)no1 | 2.42%
CNC(=O)N1CC[C@@H]2CN(Cc3ccccc3)S(=O)(=O)[C@@H]2CC1 | 1.48%
Cc1cc(CN2CCCC2)cc(Oc2ccc3c(c2)CC(CN)O3)c1 (stereo unspecified) | 3.85%
CN(Cc1nnc2n1CCC2)S(=O)(=O)c1ccc(Br)cc1Cl | -1.49%
CC(C)c1nc(C(=O)N2C[C@H]3CC[C@@H]2CN(C2CCOCC2)C3)cs1 | 5.66%
Cc1noc(C)c1CN1C[C@@H]2COC[C@H](C(=O)N3CCCCO3)[C@@H]2C1 | 0.259%
Cn1cccc1C(=O)N1CC[C@H]2C[C@@H](c3ccncn3)O[C@@H]2C1 | 1.03%
Cc1cnc(N2CCN(C)CC2)nc1-c1ccnn1C | 5.03%
CC(=O)c1cccc(NS(=O)(=O)c2cc(C)c(C(=O)O)s2)c1 | -3%
c1csc(CN2CCO[C@H]3[C@H](OCCN4CCCC4)CC[C@@H]32)n1 | 5.46%
CN(Cc1ccco1)[C@@H]1CN(Cc2ccsc2)C[C@@H]2CCCO[C@@H]21 | 5.46%
Cc1cccc(CN2C(=O)C[C@H]3[C@@H]2CCN3Cc2ccc(F)cc2)n1 | 9.41%
CNC(=O)[C@H]1C[C@@H]2CN(C(=O)c3ccncc3)C[C@@H]2N1S(C)(=O)=O | 2.59%
COc1ccc(NC2(C(=O)N3CCn4cncc4C3)CCCC2)cc1 | 8.96%
CN(C)C(=O)CN1C[C@@H]2CC[C@H](C1)N(C/C=C/c1ccc(F)cc1)C2 | -5.7%
COc1cnc(N2CCN(C)CC2)nc1-c1ccnn1C | 5.52%
CCCc1cc(C(=O)N2C[C@H]3CC=C(C)C[C@H]3C2)ccn1 | 2.3%

SMILES | Percent Effect
Cc1cc(CN2C[C@@H]3CCCO[C@@H]3[C@H](N(C)C(C)C)C2)no1 | 9.94%
CC(C)CC(=O)N1CC[C@@H]2CN(CC(=O)N(C)C)S(=O)(=O)[C@@H]2CC1 | 2.32%
CC(C)OC(=O)N1C[C@H]2CC[C@@H]1CN(Cc1cccnc1)C2 | 5.14%
Fc1cccc(O[C@@H]2C[C@H]3CN(Cc4ccccn4)CCN3C2)c1 | 0.483%
O=C(O)c1cc(-n2cc3c(n2)CCC3)cc(S(=O)(=O)N2CCOCC2)c1 | -5.92%
O=C(COCCOc1ccccc1)NC1CCN(c2ncccn2)CC1 | -6.77%
CC(C)(C)N1CCCN(C(=O)c2csc(S(N)(=O)=O)c2)CC1 | -6.17%
Cn1nc(-c2cccs2)cc1[C@H]1CN2CC[C@H]1C[C@@H]2CN | -39.9%
Cc1ccc(NS(=O)(=O)c2cnn(Cc3ccccc3)c2)c(C(=O)O)c1 | 0.726%
Cc1noc(C)c1C(=O)N1CC[C@H]2C[C@@H](c3ccncn3)O[C@@H]2C1 | -0.386%
O=S(=O)(CCCn1cncn1)Cc1ccccc1Cl | 0%
O=C(N1CCCO1)[C@@]12CCO[C@@H]1CCN(Cc1ccsc1)C2 | -8.02%
Cc1cnn(CC2CCCN2Cc2nnc(Cc3ccccc3)o2)c1 (stereo unspecified) | 0.119%
COCCN1CC[C@@H]2CN(Cc3cccnc3OC)C[C@@H]2C1 | -0.364%
Cc1cccc(C(=O)N2CCCC(c3noc(C)n3)C2)n1 (stereo unspecified) | -20.7%
CO[C@@H]1CN(Cc2scnc2C)[C@@H]2CCCO[C@@H]21 | -51.5%
CC1=N[C@@]2(CC[C@@H]3CN(C(=O)NCc4ccccc4C)C[C@@H]32)C(=O)N1 | 0.609%
COCCC(=O)N1C[C@H]2CC[C@@H]1CN(C1Cc3ccccc3C1)C2 | 2.15%
Cc1ccc(NC2(C(=O)N3CCn4cncc4C3)CCCCC2)cc1C | 4.82%
CN1C(Cn2cccn2)C[C@@H]2CN(Cc3ccccn3)CC[C@@H]21 (stereo partly specified) | -8.3%
Cc1ccc(S(=O)(=O)NCCNC(=O)c2cncnc2C)cc1 | 5.91%
CN1CCN(C[C@H]2OC[C@@H]3CCN(Cc4ccsc4)C[C@@H]32)CC1 | -5.68%
